This passage reports activation and Potency results from PubChem BioAssay (NCATS).

Values joined by “and” are separate entries in the source; they are usually repeats but may differ in a detail not shown here. Equal entries are not always repeated. Inconclusive results are not listed. Unmarked numbers belong to inactive results. Active and inactive are the calls of the source. Calls follow the shape of the dose curve; as a rule, active = well fitted activation curve with a large enough effect; inconclusive = small, poorly fitted or top-dose-only effect; inactive = no such curve, though single readings can be large or run the other way. Peptide text beside a SMILES is read from it. * marks the point of attachment. AFC = O=c1cc(C(F)(F)F)c2ccc(N*)cc2o1
Potency is read from the fitted curve at half-maximal effect.

Chain of Cellular tumor antigen p53 (Homo sapiens) (P04637 whole entry, looked up): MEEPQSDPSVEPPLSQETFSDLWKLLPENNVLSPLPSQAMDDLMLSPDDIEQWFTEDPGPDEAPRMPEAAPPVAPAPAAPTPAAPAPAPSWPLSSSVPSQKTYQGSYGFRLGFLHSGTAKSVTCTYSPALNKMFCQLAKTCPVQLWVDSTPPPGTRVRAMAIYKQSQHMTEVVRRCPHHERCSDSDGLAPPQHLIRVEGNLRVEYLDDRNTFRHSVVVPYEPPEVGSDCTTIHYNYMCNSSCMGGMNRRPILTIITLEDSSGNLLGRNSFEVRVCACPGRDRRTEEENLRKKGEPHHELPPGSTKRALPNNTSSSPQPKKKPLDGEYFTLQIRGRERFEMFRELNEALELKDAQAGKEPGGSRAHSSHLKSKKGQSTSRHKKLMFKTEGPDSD

This test addresses Cellular tumor antigen p53 (Homo sapiens) (UniProt P04637). The test is described as follows: Primary qHTS for small molecule compounds that upregulate eGFP-tagged delta133p53alpha (in N-terminal) cells. (AID 2060322). Also: nearly all actives have a fitted effect of over 75% in size.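 As to activation: cells pre-induced with doxycycline then dosed without doxycycline; series mostly up to about 56 µM; 0% = DMSO vehicle and 100% = reference activator.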 To be noted: NCI-H358 eGFP-delta133p53alpha fluorescence, 24 h; activation: hits give high values. The source says:
Assay Development and Screening Technology
National Center for Advancing Translational Sciences (NCATS),
National Institute of Health (NIH), Rockville, Maryland
Cellular senescence (CS) is one of the hallmarks of aging and age-related diseases. Senescent cells are characterized by an irreversible growth arrest, an increase in senescence-associated beta-galactosidase (SA-beta-gal) activity and p16INK4a expression, an activation of the DNA damage response pathways, and the emergence of a senescence-associated secretory phenotype (SASP).
Delta133p53alpha, a human/primate-specific p53 protein isoform, delays or inhibits the induction of CS and SASP in various types of human cells, including progeria-derived fibroblasts, primary normal astrocytes, and CD8+ T lymphocytes. Induction of delta133p53alpha with small molecule compounds may provide therapeutic opportunities for inhibition of senescence/SASP-associated pathologies in progeria syndromes, astrocyte-mediated neuroprotection in neurodegenerative diseases, and possibly prevention and treatment of a wider range of senescence- and aging-associated diseases.
Here we report the development and validation of a cell-based quantitative high throughput screening (qHTS) assay in 1,536-well format. This qHTS assay uses the NCI-H358 cell line with doxycycline-inducible expression of enhanced green fluorescent protein (eGFP)-tagged delta133p53alpha, which allows efficient and highly quantitative measurement of the protein levels.
PROTOCOL TABLE (as described by Inglese J, Shamu CE and Guy RK. 2007)
SEQUENCE No. (e.g., 1, 2, 3, etc.); […] (e.g., Cells, Incubation, Reagent, etc.); VALUE; DESCRIPTION.
1; Cells; 4uL; 800 doxycycline treated cells / well in doxycycline-free media, 1536-well black, clear-bottom low base Aurora microplates.
2; Compounds; 23 nL; Kalypsis pin tool (Wako) equipped with 1536-well pin heads, 5-azacytidine positive control.
3; Incubation; 24 hr; 37C, 5% CO2; 95% relative humidity.
4; Aspiration; 1x; BioTek EL406 washer dispenser (Agilent).
5; Fixing; 3.5% paraformaldehyde, BioTek EL406 washer dispenser (Agilent).
6; Washing; 1x PBS; BioTek EL406 washer dispenser (Agilent).
7; Nuclei staining; 1:1000 dilution of Hoechst 33342 (Thermofisher), BioTek EL406 washer dispenser (Agilent).
8; Incubation; 20 min; in the dark at room temperature.
9; Washing; 2x, 1x PBS (ThermoFisher), BioTek EL406 washer dispenser (Agilent).
10; Reagent; 10 uL; 1x PBS per well, sealed with clear adhesive tape.
NOTES (numbers refer to sequence numbers above).
1. NCI-H358 cells expressing eGFP-tagged delta133p53alpha were grown in T75 culture flasks and treated with doxycycline for 24h, at 10 ng/ml for eGFP-D133p53a cells (N-terminal cell) and 100 ng/ml for D133p53a-eGFP cells (C-terminal cells). Cells were trypsinized, counted using a Counted 3 Automated Cell Counter (Thermo Fisher), and diluted to a concentration of 200,000 cells/ml. A Multidrop Combi Reagent Dispenser (ThermoFisher) was used to dispense 800 cells/well in […] of doxycycline-free media, into 1536-well black/clear bottom low base plates (AuroraMicroplates).
2. After plating cells, 23 nl of compound library, DMSO vehicle control or positive control (5-azacytidine) were transferred by Pin Tool (Wako). The plate map layout was the same for each plate: (column 1) non-doxycycline treated cells + DMSO vehicle control; (column 2) doxycycline treated cells + DMSO vehicle control baseline; (column 3) doxycycline treated cells + positive control 57.5 uM final concentration 5-azacytidine; (column 4) doxycycline treated cells + serial dilution of 5-azacytidine, 16-point 1:2 titration spanning 1.8 nM to […] final concentration; (columns 5-48) doxycycline treated cells + titration of library compounds.
3. Cells were incubated at 37 °C, 5 % CO2, 95% RH with breathable metal lid for 24h.
4-10. […] After two washes, 10 ul of 1X PBS (Thermo Fisher) was dispensed to each well. Clear adhesive plate seals (VWR) were applied and plates stored at 4 °C.
11. […]
For `CC(=O)OCC1=C[C@@H]2OC(=O)C3=CO[C@@H](O[C@@H]4O[C@H](CO)[C@@H](O)[C@H](O)[C@H]4O)[C@H]1[C@@H]32`, the activation is -16.8%.
Still for that read-out and setting: with `COc1ccc(-n2[nH]c(=O)c3[nH]c4cc(Cl)ccc4c(=O)c3c2=O)c(C)c1` the figure was 9%; with `C=CCNc1ncnc2ccc(Br)cc12`, -43.6%; with `C=CC(=O)N1CCCC(n2nc(-c3ccc(Oc4ccccc4)cc3)c3c(N)ncnc32)C1` (stereo not given), 18.8%.
On the same count and under the same terms, with `COc1ccc([C@H]2Cc3cccc(O)c3C(=O)O2)cc1` the figure was 3.05%.
Same read-out and setting: with `C/C(=C\CCC(C)CCO)C(=O)O[C@@H]1[C@@H](O)[C@H](OC2OC=C(C(=O)O)C3CCC(C)(O)C23)O[C@H](CO)[C@H]1O` (stereo not given in full) the figure was 13.4%.
For `CS(=O)(=O)c1ccc(C2=C(c3ccccc3)C(=O)OC2)cc1`, the activation is -5.73%.
Turning to `Cc1ccccc1C(=O)N1CC/C(=N\OS(=O)(=O)O)c2ccc(Cl)cc21`, the activation was -1.67%.
Turning to `CC(=O)N[C@@H](Cc1c[nH]c2ccccc12)C(=O)N[C@@H](CCC(=O)O)C(=O)N[C@@H](Cc1cnc[nH]1)C(=O)N[C@@H](CC(=O)O)C(=O)Nc1ccc2c(C(F)(F)F)cc(=O)oc2c1` (Ac-WEHD-{AFC}), the activation was -4.33%.
Still for that read-out and setting: with `N[C@@H](CCCC(=O)O)C(=O)O` the figure was -8.81%; with `N#CC(=C1Nc2ccccc2S1)c1ccnc(OCc2ccc(CN3CCOCC3)cc2)n1`, -32.5%; with `C=C1CC2C3(C)C(OC(C)=O)CC(=O)OC(C)(C)C3C(O)C(OC(C)=O)C2(C)C2C(=O)OC(C)C(=O)C12C` (stereo not given), -19.8%.
Still for that read-out and setting: with `Clc1ccc(N2CCN(Cc3c[nH]c4ncccc34)CC2)cc1` the figure was -17.7%.
The same measure, in the same setting: with `COc1cc2c(cc1OC)[C@@H]1Cc3ccc(OC)c(OC)c3CN1CC2` the figure was 19.3%.
`C=C1CC[C@@H]2[C@](C)(CO)[C@H](O)CC[C@@]2(C)[C@@H]1C/C=C1/C(=O)OCC1OC(=O)/C(=C/CO)C(O)C[C@@H]1C(=C)CC[C@@H]2[C@](C)(CO)[C@H](O)CC[C@]21C` (stereo not given in full): the activation is 13%.
On the same count and under the same terms, with `CCOC(=O)c1c(C)nn(-c2cccc([N+](=O)[O-])c2)c1C` the figure was -9.67%; with `CC(=C/C(=O)O)/C=C/[C@]1(O)[C@@]2(C)CO[C@]1(C)C[C@H](O[C@@H]1O[C@H](CO)[C@@H](O)[C@H](O)[C@H]1O)C2`, -16.1%.
Regarding `C[N+](C)(C)CC[N+]1(C)Cc2c(Cl)c(Cl)c(Cl)c(Cl)c2C1`, the activation is -1.69%.
In the case of `Cc1cccc(C#Cc2ccccc2)n1`, the activation was -6.63% and 22.8%.
On the same count and under the same terms, with `C[C@@H]([C@@H](O)c1ccc(O)cc1)N1CCC(O)(c2ccccc2)CC1` the figure was 5.25%.
Consider `CC(C)(C)[C@H](NC(=O)c1ccc(N)c(Cl)c1)C(=O)N1CCC[C@@H]1C(=O)N[C@H](C#N)CC(=O)O`, for which the activation was -1.07%.
In the case of `O=C(O)/C=C/c1ccc(O[C@@H]2O[C@H](CO)[C@@H](O)[C@H](O)[C@H]2O)cc1`, the activation was -3.82%.
Same read-out and setting: with `CC1CC(OC(=O)C(O)c2ccccc2)CC(C)(C)C1` (stereo not given) the figure was 1.43%.
For `C=C(C)C(=O)OC1CC2(C)OC(=CC2=O)C(=C)CC2OC(=O)C(=C)C12` (stereo not given), the Potency is 4.67 µM (active).
For the molecule `COc1ccc(NS(=O)(=O)c2ccc(N)cc2)nn1`, the activation was 6.69%.
In the case of `C=C1CC(=O)C2OC2(C)CC2OC(=O)C(=C)C2C(O)C1OC(=O)/C(C)=C\C` (stereo not given), the Potency was 16.6 µM (active).
Turning to `OC[C@@H](O)[C@@H](O[C@@H]1O[C@H](CO)[C@H](O)[C@H](O)[C@H]1O)[C@H](O)[C@@H](O)CO`, the activation was -8.37%.
As to `CC(C)[C@H](CO)Nc1nc(Nc2cccc(Cl)c2)c2ncn(C(C)C)c2n1`, the Potency is 24.3 µM (active).
With `CC(C)n1cnc2c(-c3cnc(N)nc3)nc(N3CCOCC3)nc21`, the activation was 15.7%.
On the same count and under the same terms, with `O=C(c1ccc2nccnc2c1)N1CCCCC1` the figure was -11%; with `C=CC(C)(C)O[C@@H]1O[C@H](CO[C@@H]2OC[C@](O)(CO)[C@H]2O)[C@@H](O)[C@H](O)[C@H]1O`, -18.3%.
On the same count and under the same terms, with `COc1cc(/C=C/C=O)cc(OC)c1O[C@@H]1O[C@H](CO)[C@@H](O)[C@H](O)[C@H]1O` the figure was -14.3%; with `C=C(C)C1CCC(C)C12CC(O)C1(C)OC1C2OC(=O)C(N)CCC(=O)O` (stereo not given), -6.11%.
Consider `CCC(CC)Nc1nc(C)c(-c2ccc(OC(F)(F)F)cc2OC)nc1OC`, for which the activation was -3.57%.
Same read-out and setting: with `C=CC1C(O[C@@H]2O[C@H](CO)[C@@H](O)[C@H](O)[C@H]2O)OC=C(C(=O)OC)C1CC(=O)O` (stereo not given in full) the figure was 23.2%; with `CN1CCN2c3ncccc3Cc3ccccc3C2C1` (stereo not given), -22.2%.
Same read-out and setting: with `COc1cc(/C=C/C(=O)O[C@H]2[C@H](O)[C@@H](CO)O[C@@]2(CO)O[C@H]2O[C@H](CO)[C@@H](O)[C@H](O)[C@H]2O)cc(OC)c1O` the figure was -32.8%.
Take `CCOCC(O)COc1ccc(NC(=O)CC[S+](C)C)cc1` (stereo not given): the activation was -1.78%.
As for `Cc1c(NC(C)C)c(=O)n(-c2ccccc2)n1C`, the activation is 11.7%.
Same read-out and setting: with `CC(/C=C/C1(O)C2(C)COC1(C)CC(=O)C2)O[C@@H]1O[C@H](CO)[C@@H](O)[C@H](O)[C@H]1O` (stereo not given in full) the figure was 2.68%.
